Laboratory results: PubChem BioAssay (NCATS)
Inconclusive results are not listed. Activity calls are given as the source filed them. Calls follow the shape of the dose curve; as a rule, active = well fitted curve in the direction sought with a large enough effect; inconclusive = small, poorly fitted or top-dose-only effect, or another doubt; inactive = no such curve, though single readings can be large; an effect the other way counts as inactive or inconclusive.

Key:
[1] = target: Rap guanine nucleotide exchange factor 3 (Homo sapiens) (UniProt O95398); experiment: Confirmatory qHTS for agonist of cAMP-regulated guanine nucleotide exchange factor 3 (EPAC1) (AID 1645881); also: nearly all actives have a fitted effect of over 75% in size; also: potency is read from the fitted curve at half-maximal effect;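 as to activation: EPAC1 catalysed release of BODIPY-GDP from Rap1B seen as fluorescence loss; 100% = effect of cAMP agonist control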
Sequence of Rap guanine nucleotide exchange factor 3 (Homo sapiens) (O95398 whole entry, looked up): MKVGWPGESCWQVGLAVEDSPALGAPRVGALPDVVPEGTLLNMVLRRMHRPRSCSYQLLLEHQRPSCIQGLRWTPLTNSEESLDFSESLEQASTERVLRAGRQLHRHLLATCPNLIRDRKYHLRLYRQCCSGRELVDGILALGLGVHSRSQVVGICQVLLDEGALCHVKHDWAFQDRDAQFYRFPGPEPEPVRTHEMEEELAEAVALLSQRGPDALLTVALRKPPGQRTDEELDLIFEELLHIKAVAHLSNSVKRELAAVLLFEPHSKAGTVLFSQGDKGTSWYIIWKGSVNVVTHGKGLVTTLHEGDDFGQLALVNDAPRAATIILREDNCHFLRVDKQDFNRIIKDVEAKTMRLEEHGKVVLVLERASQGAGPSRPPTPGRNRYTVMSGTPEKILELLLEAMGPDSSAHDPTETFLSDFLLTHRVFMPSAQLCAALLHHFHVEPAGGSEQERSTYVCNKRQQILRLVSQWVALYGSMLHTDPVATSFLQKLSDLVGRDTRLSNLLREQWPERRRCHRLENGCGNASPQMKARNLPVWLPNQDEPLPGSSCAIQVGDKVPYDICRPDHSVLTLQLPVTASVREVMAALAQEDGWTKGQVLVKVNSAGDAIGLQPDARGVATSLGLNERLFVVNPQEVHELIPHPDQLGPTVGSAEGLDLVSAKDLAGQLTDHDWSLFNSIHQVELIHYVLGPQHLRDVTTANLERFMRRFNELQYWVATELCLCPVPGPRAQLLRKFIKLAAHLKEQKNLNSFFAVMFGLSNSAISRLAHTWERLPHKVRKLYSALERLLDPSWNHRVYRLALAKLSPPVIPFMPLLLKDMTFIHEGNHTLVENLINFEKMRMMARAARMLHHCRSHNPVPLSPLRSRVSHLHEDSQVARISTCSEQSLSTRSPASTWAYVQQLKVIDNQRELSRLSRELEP

[2] = target: Rap guanine nucleotide exchange factor 4 (Homo sapiens) (UniProt Q8WZA2); experiment: Confirmatory qHTS for agonist of cAMP-regulated guanine nucleotide exchange factor 4 (EPAC2) (AID 1645884);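 also: nucleotide exchange releases bodipy-GDP from Rap1 and this lowers its fluorescence; nearly all actives have a fitted effect of over 65% in size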; also: potency is read from the fitted curve at half-maximal effect; as to activation: % is scaled to controls: 0 for no effect and ±100 for the full control effect
Sequence of Rap guanine nucleotide exchange factor 4 (Homo sapiens) (Q8WZA2 whole entry, looked up): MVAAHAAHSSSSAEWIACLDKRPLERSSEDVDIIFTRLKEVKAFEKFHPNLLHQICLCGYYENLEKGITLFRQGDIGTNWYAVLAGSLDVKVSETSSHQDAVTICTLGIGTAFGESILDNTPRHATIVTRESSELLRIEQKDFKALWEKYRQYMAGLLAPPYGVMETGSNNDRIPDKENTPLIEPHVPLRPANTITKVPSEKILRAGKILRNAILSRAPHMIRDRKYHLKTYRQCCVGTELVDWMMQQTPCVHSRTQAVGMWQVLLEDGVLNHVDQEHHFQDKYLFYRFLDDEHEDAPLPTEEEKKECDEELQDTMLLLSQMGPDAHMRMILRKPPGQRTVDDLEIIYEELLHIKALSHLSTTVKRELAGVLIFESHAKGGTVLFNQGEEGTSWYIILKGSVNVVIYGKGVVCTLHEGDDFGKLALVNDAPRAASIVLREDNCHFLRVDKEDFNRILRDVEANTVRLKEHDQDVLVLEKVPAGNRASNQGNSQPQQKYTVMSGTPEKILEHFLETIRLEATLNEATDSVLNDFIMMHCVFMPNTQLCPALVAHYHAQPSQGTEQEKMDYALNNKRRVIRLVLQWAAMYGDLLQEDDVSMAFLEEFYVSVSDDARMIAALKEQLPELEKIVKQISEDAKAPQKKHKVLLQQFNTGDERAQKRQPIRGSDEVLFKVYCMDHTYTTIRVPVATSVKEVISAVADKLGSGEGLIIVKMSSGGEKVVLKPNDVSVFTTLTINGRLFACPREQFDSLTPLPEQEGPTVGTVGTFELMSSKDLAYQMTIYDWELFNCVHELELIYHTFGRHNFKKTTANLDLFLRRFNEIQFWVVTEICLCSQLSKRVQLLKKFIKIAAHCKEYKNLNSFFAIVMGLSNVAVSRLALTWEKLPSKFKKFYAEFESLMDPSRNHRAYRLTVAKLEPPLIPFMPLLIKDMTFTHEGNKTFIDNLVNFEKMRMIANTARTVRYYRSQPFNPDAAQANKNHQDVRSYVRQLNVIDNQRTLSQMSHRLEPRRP

[3] = target: Rap guanine nucleotide exchange factor 4 (Homo sapiens) (UniProt Q8WZA2); experiment: Confirmatory qHTS for antagonist of cAMP-regulated guanine nucleotide exchange factor 4 (EPAC2) (AID 1645885); also: nearly all actives have a fitted effect of over 25% in size; also: potency is read from the fitted curve at half-maximal effect; as to activity change, negative = inhibition: % is scaled to controls: 0 for no effect and ±100 for the full control effect
[4] = target: Rap guanine nucleotide exchange factor 3 (Homo sapiens) (UniProt O95398); experiment: Counterscreen qHTS for antagonist of cAMP-regulated guanine nucleotide exchange factor 3 (EPAC1) (AID 1645888);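 also: fluorescence loss as bound BODIPY-GDP is released from Rap1B; % of control where 0% means no effect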
Summary of the method: (§1)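 Rap1B-BODIPY-GDP 250 nM + GDP 50 uM; cpds 7-pt, final 9.74 nM–152 uM (activator mode) or from 7.32 nM upwards (inhibitor mode); RT; FI 480/540 nm at 5 and 30 min, then ± cAMP, reread.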

[5] = target: Rap guanine nucleotide exchange factor 3 (Homo sapiens) (UniProt O95398); experiment: Counterscreen qHTS for agonist of cAMP-regulated guanine nucleotide exchange factor 3 (EPAC1) (AID 1645889); also: nearly all actives have a fitted effect of over 40% in size; also: potency is read from the fitted curve at half-maximal effect; as to activation: % of control where 0% means no effect
Summary of the method: as §1

O=C(/C=C/c1ccco1)NC(=S)Nc1cccc(-c2nc3ccccc3o2)c1
inactive: Potency [1] | activation [2] -2.07% [at 17.1 µM, percent relative to cAMP agonist control] | Potency [3] | activity change, negative = inhibition [4] -12.8% [at 30.8 µM] | activation [5] 10.2% [at 30.8 µM]

CCOCc1nnc(NC(=O)C2c3ccccc3Oc3ccccc32)s1
active: Potency [3] 67.5 µM
inactive: Potency [1] | Potency [2] | Potency [4] | Potency [5]

Cc1ccc(NC2c3ncccc3C(=O)N2Cc2cccs2)cc1 (stereo not given)
inactive: Potency [1] | activation [2] -5.52% [at 17.1 µM, percent relative to cAMP agonist control] | Potency [3] | activity change, negative = inhibition [4] 8.01% [at 30.8 µM] | activation [5] 1.62% [at 30.8 µM]

Cc1cc2nc(-c3ccc(SCc4ccccn4)nc3)[nH]c2cc1C
inactive: Potency [1] | activation [2] 4.1% [at 17.1 µM, percent relative to cAMP agonist control] | Potency [3] | activity change, negative = inhibition [4] 1.95% [at 30.8 µM] | activation [5] 19.2% [at 30.8 µM]

Clc1ccc(Cn2c(/C=C/c3ccco3)nc3ccccc32)cc1
inactive: Potency [1] | Potency [2] | Potency [3] | Potency [4] | Potency [5]

CC(=O)Nc1ccc(S(=O)(=O)/N=C2/NC(=O)/C(=C\c3ccco3)S2)cc1
inactive: Potency [1] | Potency [2] | Potency [4] | Potency [5]
active: Potency [3] 84.9 µM

CN(CC(=O)Nc1ccccc1C(F)(F)F)C(=O)c1cc(-c2cccs2)nn1-c1ccccc1
inactive: Potency [1] | Potency [2] | Potency [3] | Potency [4] | Potency [5]

CC(C)(C)c1ccc(C(=O)NCC2CCCN2S(=O)(=O)c2ccccc2)cc1 (stereo not given)
inactive: Potency [1] | Potency [2] | Potency [3] | Potency [4] | Potency [5]

Oc1ccc(NCc2ccc(OCc3ccccc3)cc2)cc1
inactive: Potency [1] | Potency [2] | Potency [3] | Potency [4] | activation [5] 16.4% [at 30.8 µM]

COc1cc(/C=N/NC(=O)c2ccccc2O)ccc1OCC(=O)Nc1ccccc1
inactive: Potency [1] | activation [2] -7.34% [at 17.1 µM, percent relative to cAMP agonist control] | Potency [3] | activity change, negative = inhibition [4] 0.781% [at 30.8 µM] | activation [5] 13.4% [at 30.8 µM]

CC1C(=O)N(Cc2cn(Cc3ccco3)nn2)CCS(=O)(=O)N1Cc1ccc(-c2cccnc2)cc1 (stereo not given)
inactive: Potency [1] | activation [2] -1.85% [at 17.1 µM, percent relative to cAMP agonist control] | Potency [3] | activity change, negative = inhibition [4] 0.588% [at 30.8 µM] | activation [5] 21.5% [at 30.8 µM]

CCN1CCc2c(sc(-n3cccc3)c2C(C)NC(=O)Nc2ccc(C(=O)OC)cc2)C1 (stereo not given)
inactive: Potency [1] | Potency [2] | Potency [3] | Potency [4] | Potency [5]

CC(C)N1CCc2c(sc(NC(=O)c3ccc(S(=O)(=O)N4CCc5ccccc54)cc3)c2C(N)=O)C1
inactive: Potency [1] | Potency [2] | Potency [3] | Potency [4] | Potency [5]

COc1ccc(C(CNC(=O)c2cccc(S(=O)(=O)Nc3ccc(C)cc3)c2)N2CCOCC2)cc1 (stereo not given)
inactive: Potency [1] | Potency [2] | Potency [3] | Potency [4] | Potency [5]

Cc1nnc(Sc2cc(NCCCO)c([N+](=O)[O-])c3nonc23)s1
inactive: Potency [1] | activation [2] 3.11% [at 17.1 µM, percent relative to cAMP agonist control] | Potency [3] | activity change, negative = inhibition [4] 1.69% [at 30.8 µM]
active: Potency [5] 8.91 µM

O=C(Nc1ccc(N2CCC(N3CCCCC3)CC2)c(C(=O)O)c1)c1ccc(Br)cc1
inactive: Potency [1] | Potency [2] | outcome [3] inactive; activator; fitted 1.6944 uM [at 12.7 µM] | Potency [4] | Potency [5]

Cc1c(C(=O)N2CCN(c3ncccn3)CC2)oc2c(Cl)cccc12
inactive: Potency [1] | Potency [2] | Potency [3] | Potency [4] | Potency [5]

COC(=O)c1c(SC)nc2ccccc2c1OCc1ccc(C)cc1
active: Potency [5] 17.8 µM
inactive: Potency [1] | Potency [2] | Potency [3] | Potency [4]

CCOc1ccc(NC(=O)CN(C)S(=O)(=O)c2ccc(-c3ccc(=O)[nH]n3)s2)cc1
active: Potency [1] 100 µM
inactive: Potency [2] | Potency [3] | Potency [4] | Potency [5]

O=C(N/N=C/c1ccccc1O)c1cccc(C(F)(F)F)c1
inactive: Potency [1] | activation [2] 5.14% [at 17.1 µM, percent relative to cAMP agonist control] | Potency [3] | activity change, negative = inhibition [4] -7.23% [at 30.8 µM] | activation [5] 8.8% [at 30.8 µM]

COC(=O)c1nn(-c2ccccc2)c(Sc2ccc(OC)cc2)c1/C=N/O
inactive: Potency [1] | activation [2] -5.43% [at 17.1 µM, percent relative to cAMP agonist control] | Potency [3] | activity change, negative = inhibition [4] -27.4% [at 30.8 µM] | activation [5] 23% [at 30.8 µM]

CCOc1cccc(-c2c(C(=O)N/N=C/c3cccs3)nnn2-c2nonc2N)c1
inactive: Potency [1] | activation [2] 2.81% [at 17.1 µM, percent relative to cAMP agonist control] | Potency [3] | activity change, negative = inhibition [4] 15% [at 30.8 µM]
active: Potency [5] 10 µM

CC(/C=C1\SC(=S)N(CCC(=O)Nc2cccc(C(=O)O)c2)C1=O)=C\c1ccccc1
inactive: Potency [1] | activation [2] 9.03% [at 17.1 µM, percent relative to cAMP agonist control] | Potency [3] | activity change, negative = inhibition [4] 19.7% [at 30.8 µM] | activation [5] 16.2% [at 30.8 µM]

Cc1cccc2sc(N(CCCN(C)C)C(=O)CCS(=O)(=O)c3ccccc3)nc12
inactive: Potency [1] | Potency [2] | Potency [3] | Potency [4] | Potency [5]

C=CCn1cc(C(=O)N2CCc3ccccc3C2)c(=O)c2cc(S(=O)(=O)N(CC)CC)ccc21
inactive: Potency [1] | Potency [2] | Potency [3] | Potency [4] | Potency [5]

COc1ccc(-c2cnnc(N/N=C/c3ccc(O)c(O)c3)n2)cc1
inactive: Potency [1] | Potency [2] | Potency [3] | Potency [4] | Potency [5]

Cc1cccc(NC(=O)c2ccc(-n3cncn3)c([N+](=O)[O-])c2)c1
inactive: Potency [1] | activation [2] 2.79% [at 17.1 µM, percent relative to cAMP agonist control] | Potency [3] | activity change, negative = inhibition [4] -21.4% [at 30.8 µM] | activation [5] 23.9% [at 30.8 µM]

Cc1ccc(NC(=O)CCC(=O)c2cccs2)nc1
inactive: Potency [1] | activation [2] 3.39% [at 17.1 µM, percent relative to cAMP agonist control] | Potency [3] | activity change, negative = inhibition [4] -8.32% [at 30.8 µM] | activation [5] 21.4% [at 30.8 µM]

CCCCCCn1nc(C(=O)OCC(=O)c2c(N)n(C)c(=O)n(C)c2=O)c2ccccc2c1=O
inactive: Potency [1] | Potency [2] | Potency [3] | Potency [4] | Potency [5]

COc1ccc(C(=O)c2nccc3ccccc23)cc1
inactive: Potency [1] | Potency [2] | Potency [3] | Potency [4] | Potency [5]

CC(=O)c1sc2nc(-c3ccco3)ccc2c1N
inactive: Potency [1] | Potency [2] | Potency [3] | Potency [4] | Potency [5]

CCOC(=O)C1=C(C)OC(N)=C(C#N)C1c1cc2c(cc1Br)OCO2 (stereo not given)
inactive: Potency [1] | activation [2] -5.39% [at 17.1 µM, percent relative to cAMP agonist control] | Potency [3] | activity change, negative = inhibition [4] -23.2% [at 30.8 µM] | activation [5] 11% [at 30.8 µM]

CCc1ccc(N(C(=O)c2csnn2)C(C(=O)NCc2ccccc2)c2ccco2)cc1 (stereo not given)
active: Potency [3] 16.9 µM
inactive: Potency [1] | Potency [2] | Potency [4] | Potency [5]

O=[N+]([O-])c1cc(CN2CCN(c3cccc(C(F)(F)F)c3)CC2)c2cccnc2c1O
inactive: Potency [1] | Potency [2] | Potency [3] | Potency [4] | Potency [5]

O=C(Nc1cccnc1)c1c(O)c2cccc3c2n(c1=O)CC3
inactive: Potency [1] | activation [2] 9.2% [at 17.1 µM, percent relative to cAMP agonist control] | Potency [3] | activity change, negative = inhibition [4] -2.81% [at 30.8 µM] | activation [5] 22.3% [at 30.8 µM]

CCOc1cc(-c2c(C#N)c(N)nc3c2CCCC3C)ccc1O (stereo not given)
active: Potency [2] 0.398 µM
inactive: Potency [1] | Potency [3] | Potency [4] | Potency [5]

CCCCCNC(=O)C(C#N)c1nc2ccccc2nc1N1CCCC1 (stereo not given)
inactive: Potency [1] | activation [2] -33.7% [at 17.1 µM, percent relative to cAMP agonist control] | Potency [3] | activity change, negative = inhibition [4] -27.7% [at 30.8 µM] | activation [5] -1.55% [at 30.8 µM]

Cc1onc(-c2c(F)cccc2Cl)c1C(=O)OCc1cnc(Cl)s1
inactive: Potency [1] | Potency [2] | Potency [4] | Potency [5]
active: Potency [3] 26.9 µM

Cc1ccccc1OCC(=O)Nc1ccccc1N1CCC(C)CC1
active: Potency [3] 42.6 µM
inactive: Potency [1] | Potency [2] | Potency [4] | Potency [5]

COC1=CC(=O)C(C2CC(=O)c3c(O)cc(O)cc3O2)=CC1=O (stereo not given)
inactive: Potency [1] | activation [2] 9.22% [at 17.1 µM, percent relative to cAMP agonist control] | Potency [3] | activity change, negative = inhibition [4] -16% [at 30.8 µM] | activation [5] 4.79% [at 30.8 µM]

CC1CCC(NC(=O)Cn2c3c(c(-c4ccccc4Cl)cc2=O)CCC3)CC1 (stereo not given)
inactive: Potency [1] | activation [2] 13.3% [at 17.1 µM, percent relative to cAMP agonist control] | Potency [3] | activity change, negative = inhibition [4] -11.4% [at 30.8 µM] | activation [5] 6.93% [at 30.8 µM]

O=C(CSc1nc(-c2ccc(F)cc2)nc2ccc(F)cc12)Nc1cccc(C(=O)O)c1
inactive: Potency [1] | Potency [2] | Potency [3] | Potency [4] | Potency [5]

CCCCNC(=O)COC(=O)c1c2c(nc3ccccc13)CCC2
inactive: Potency [1] | Potency [2] | Potency [3] | Potency [4] | Potency [5]
